Our source for the composite z-score and z-score values is PubChem BioAssay.

A short description of experiment [1]: compounds binding Alexa647 anti-His antibody – biochemical, small-molecule microarray, 635 nm fluorescence, artefact control for SMM control protein annotation, primary screen (AID 1128).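 Also: score merges feature fluorescence with signal-to-noise for each printed compound spot.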 To be noted: higher = more signal.
The subject of experiment [2] is Human papillomavirus type 1a E7 protein (residues 1-88). In words: HPV1a E7 small-molecule binders, primary screen, biochemical, small-molecule microarray, residues 1-88, 635 nm (AID 1129). To be noted: small-molecule microarray binding, fluorescence 635 nm; higher = more signal.
Experiment [3] addresses Focal adhesion kinase 1 (Homo sapiens) (UniProt Q05397). The experiment can be described thus: PTK2 protein binding on printed compound slides – biochemical, small-molecule microarray, 635/667 nm fluorescence, BSA, DTT, primary screen (AID 1130).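 Also: composite of spot emission at 667 nm and signal to noise over triplicate slides.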 The settings on record: 635 nm fluorescence, higher = more signal.
Experiment [4] has as its system Fibrinogen (Alexa647-labelled). The experiment can be described thus: Alexa647-fibrinogen binding to printed small molecules – biochemical, small-molecule microarray, 635/667 nm fluorescence, artefact control for SMM control-protein annotation, profiling panel (AID 1131).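 Also: z-score merges 667 nm fluorescence with per-spot signal-to-noise over triplicate slides.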 The settings on record: fibrinogen-A647 binding fluorescence, higher = more signal.
For experiment [5], the target named is Follistatin (Homo sapiens) (UniProt P19883). In words: FST protein binding to printed compounds – biochemical, small-molecule microarray, 635/667 nm fluorescence, primary screen (AID 1132). To be noted: 635 nm fluorescence, higher = more signal.
Chain of Follistatin (Homo sapiens) (P19883 whole entry, looked up): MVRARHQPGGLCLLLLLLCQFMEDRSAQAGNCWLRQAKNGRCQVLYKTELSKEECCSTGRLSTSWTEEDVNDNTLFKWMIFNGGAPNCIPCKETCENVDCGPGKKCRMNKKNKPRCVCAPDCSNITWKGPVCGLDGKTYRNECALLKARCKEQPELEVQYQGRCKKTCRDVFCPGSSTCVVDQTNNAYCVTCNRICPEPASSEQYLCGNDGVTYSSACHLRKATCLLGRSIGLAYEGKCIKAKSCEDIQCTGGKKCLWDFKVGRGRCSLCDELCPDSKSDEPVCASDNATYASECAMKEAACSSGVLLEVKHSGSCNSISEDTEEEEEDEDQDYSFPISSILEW
For experiment [6], the target named is Fibroblast growth factor 2 (Homo sapiens) (UniProt P09038). In words: basic fibroblast growth factor binding to printed compounds – biochemical, small-molecule microarray, 635/667 nm fluorescence, primary screen (AID 1133). To be noted: FGF2, fluorescence 635/667, higher = more signal.
Chain of Fibroblast growth factor 2 (Homo sapiens) (P09038 whole entry, looked up): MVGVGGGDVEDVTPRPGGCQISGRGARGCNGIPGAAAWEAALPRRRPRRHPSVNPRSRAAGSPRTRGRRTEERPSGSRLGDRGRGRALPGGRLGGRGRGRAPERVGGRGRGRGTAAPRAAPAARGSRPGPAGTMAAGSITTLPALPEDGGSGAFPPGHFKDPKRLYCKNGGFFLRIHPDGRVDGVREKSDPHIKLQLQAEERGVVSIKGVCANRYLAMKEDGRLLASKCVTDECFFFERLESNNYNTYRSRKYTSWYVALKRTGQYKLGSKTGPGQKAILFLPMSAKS
Experiment [7] in a line: JC-1 mitochondrial potential readout, lung cancer cells – cell-based, A549, JC-1 fluorescence, basal, 24 h, 100 nL, profiling panel (AID 1138).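 Also: A549 lung adenocarcinoma cells under basal conditions with no added stimulus; test concentration not given here.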 To be noted: higher = more signal.
Another experiment concerns Lefty1. In words: Lefty1 protein binding to printed compounds – biochemical, small-molecule microarray, 635/667 nm fluorescence, primary screen (AID 1139). The settings on record: fluorescence 635/667, higher = more signal.
Experiment [8] deals with wheat germ agglutinin (Triticum aestivum), Alexa647-labelled. In words: Alexa647-WGA lectin binding to printed small molecules – biochemical, small-molecule microarray, 635/667 nm fluorescence, artefact control for SMM control-protein annotation, profiling panel (AID 1140).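 Also: score merges 667 nm feature emission with signal to noise over triplicate slides.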 To be noted: WGA-A647 binding, 635 nm fluorescence, higher = more signal.
The target of experiment [9] is Luciferin 4-monooxygenase (Photinus pyralis) (UniProt P08659). The experiment can be described thus: inhibition of purified Photinus pyralis luciferase – biochemical, luminescence, purified enzyme, 2006 set, primary screen (AID 1141).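 Also: cell-free assay with purified firefly luciferase at 100 ng per well in PBS; test concentration not given here.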 To be noted: purified firefly luciferase, SteadyGlo luminescence, 30 min; higher = more signal, called active from +8 up or from −8 down.
Chain of Luciferin 4-monooxygenase (Photinus pyralis) (P08659 whole entry, looked up): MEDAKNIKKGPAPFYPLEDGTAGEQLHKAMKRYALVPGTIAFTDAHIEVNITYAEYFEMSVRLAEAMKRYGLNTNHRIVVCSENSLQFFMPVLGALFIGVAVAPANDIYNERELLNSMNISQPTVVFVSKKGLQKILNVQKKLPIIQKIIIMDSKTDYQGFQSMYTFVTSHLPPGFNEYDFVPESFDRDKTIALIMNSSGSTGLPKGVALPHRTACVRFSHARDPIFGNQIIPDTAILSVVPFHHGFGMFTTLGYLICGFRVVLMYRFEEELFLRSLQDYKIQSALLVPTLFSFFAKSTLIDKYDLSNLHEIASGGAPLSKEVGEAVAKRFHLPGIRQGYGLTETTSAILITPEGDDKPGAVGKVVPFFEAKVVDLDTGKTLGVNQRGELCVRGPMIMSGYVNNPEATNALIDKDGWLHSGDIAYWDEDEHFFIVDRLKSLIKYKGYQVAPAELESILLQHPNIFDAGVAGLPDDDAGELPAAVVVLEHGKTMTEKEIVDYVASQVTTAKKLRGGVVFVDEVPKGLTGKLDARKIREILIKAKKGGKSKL

Experiment [10] relates to Wnt5a (protein binding on small-molecule microarray). In words: small molecules binding Wnt5a protein – biophysical, small-molecule microarray, 635/667 nm fluorescence, primary screen (AID 1142).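 Also: fluorescence read at 667 nm with signal to noise per printed feature.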 The settings on record: 635 nm fluorescence, higher = more signal.
Experiment [11] in a line: ATP-based viability of Huh7 replicon cells – cell-based, CellTiter-Glo luminescence, basal, 48 h, cytotoxicity control for HCV replication inhibitor project, primary screen (AID 1143).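 Also: Huh7 hepatoma cells carrying a hepatitis C replication reporter with no stimulus; test concentration not given here.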 To be noted: higher = more signal, called active from +8 up or from −8 down. (In general: In antiviral work, replicon cells carry a viral genome segment that copies itself.)
A short description of experiment [12]: Pseudomonas biofilm growth suppression – PAO1 strain, BacTiter-Glo luminescence, LB-PBS, primary screen (AID 1144). The settings on record: P. aeruginosa PAO1 biofilm, 12 h, higher = more signal.
A short description of experiment [13]: basal CRE-LacZ reporter activity in PC12 – cell-based, unstimulated, primary screen (AID 1145). To be noted: no forskolin, luminescence, 4.5 h, higher = more signal, called active from +8 up or from −8 down.
The nature of experiment [14]: forskolin-driven CRE-LacZ activity in PC12 – cell-based, CRE-LacZ reporter, forskolin-stimulated, primary screen (AID 1146).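 Also: PC12 cells with 6xCRE LacZ reporter stimulated by forskolin 10 µM; beta-galactosidase reporter signal reflecting CREB driven transcription.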 To be noted: luminescence, 4.5 h, higher = more signal, called active from +8 up or from −8 down.
Experiment [15] addresses Streptavidin (Streptomyces avidinii) (UniProt P22629). In words: compounds binding control protein streptavidin – biophysical, small-molecule microarray, 635/667 nm fluorescence, artefact control for SMM compound annotation, primary screen (AID 1147).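 Also: signal reflects streptavidin binding to arrayed compounds as a control protein.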 To be noted: higher = more signal.
A short description of experiment [16]: probe aInhba binding on compound microarray – biochemical, small-molecule microarray, 635/667 nm fluorescence, primary screen (AID 1148).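 Also: score merges 667nm spot fluorescence with signal-to-noise for antibody binding to printed compounds.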 To be noted: higher = more signal.
The target in experiment [17] is Torsin-1A (Homo sapiens) (UniProt O14656). The experiment can be described thus: TOR1A wild-type binding on microarray – cell lysate, small-molecule microarray, lysate, 635/667 nm, primary screen (AID 1149). The settings on record: COS7 hTOR1A-WT lysate, 635 nm fluorescence, higher = more signal.
Chain of Torsin-1A (Homo sapiens) (O14656 whole entry, looked up): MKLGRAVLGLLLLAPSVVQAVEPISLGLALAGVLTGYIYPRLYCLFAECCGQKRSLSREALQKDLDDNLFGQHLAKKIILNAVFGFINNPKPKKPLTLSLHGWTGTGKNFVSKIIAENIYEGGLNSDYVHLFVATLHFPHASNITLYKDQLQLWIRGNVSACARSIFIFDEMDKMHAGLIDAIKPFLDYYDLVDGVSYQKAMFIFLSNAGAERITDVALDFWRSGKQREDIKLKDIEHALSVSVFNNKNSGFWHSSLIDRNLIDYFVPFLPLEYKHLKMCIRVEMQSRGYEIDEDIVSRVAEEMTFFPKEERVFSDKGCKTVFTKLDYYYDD
Experiment [18] has the same target. The experiment can be described thus: torsin A mutant lysate binding on microarrays – cell lysate, small-molecule microarray, COS7 lysate, 635/667 nm fluorescence, primary screen (AID 1150).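 Also: score pools 667 nm emission and signal to noise measuring lysate protein binding.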 To be noted: COS7 hTOR1A mutant lysate, 635 nm fluorescence, higher = more signal.
Experiment [19] concerns Sonic hedgehog protein (Shh). The experiment can be described thus: Sonic hedgehog microarray binding compounds – biochemical, small-molecule microarray, 635/667 nm fluorescence, primary screen (AID 1151).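 Also: Shh protein binding to compounds spotted on small-molecule microarray slides; score combines spot fluorescence intensity with signal-to-noise across triplicate slides.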 The settings on record: 635 nm fluorescence, higher = more signal.

SMILES strings stand for the structures. Where “and” joins values, the source holds several entries; their conditions need not be identical. Equal values may be shown once. Calls of active or inactive are those of the source. Unless noted, no rule for the calls is given here.

Chain of Streptavidin (Streptomyces avidinii) (P22629 whole entry, looked up): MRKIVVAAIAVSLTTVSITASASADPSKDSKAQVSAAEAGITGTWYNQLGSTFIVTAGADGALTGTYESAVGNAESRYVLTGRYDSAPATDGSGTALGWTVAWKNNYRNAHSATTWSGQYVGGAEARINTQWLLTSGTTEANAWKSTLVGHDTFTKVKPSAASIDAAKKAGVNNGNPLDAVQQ
Chain of Focal adhesion kinase 1 (Homo sapiens) (Q05397 whole entry, looked up): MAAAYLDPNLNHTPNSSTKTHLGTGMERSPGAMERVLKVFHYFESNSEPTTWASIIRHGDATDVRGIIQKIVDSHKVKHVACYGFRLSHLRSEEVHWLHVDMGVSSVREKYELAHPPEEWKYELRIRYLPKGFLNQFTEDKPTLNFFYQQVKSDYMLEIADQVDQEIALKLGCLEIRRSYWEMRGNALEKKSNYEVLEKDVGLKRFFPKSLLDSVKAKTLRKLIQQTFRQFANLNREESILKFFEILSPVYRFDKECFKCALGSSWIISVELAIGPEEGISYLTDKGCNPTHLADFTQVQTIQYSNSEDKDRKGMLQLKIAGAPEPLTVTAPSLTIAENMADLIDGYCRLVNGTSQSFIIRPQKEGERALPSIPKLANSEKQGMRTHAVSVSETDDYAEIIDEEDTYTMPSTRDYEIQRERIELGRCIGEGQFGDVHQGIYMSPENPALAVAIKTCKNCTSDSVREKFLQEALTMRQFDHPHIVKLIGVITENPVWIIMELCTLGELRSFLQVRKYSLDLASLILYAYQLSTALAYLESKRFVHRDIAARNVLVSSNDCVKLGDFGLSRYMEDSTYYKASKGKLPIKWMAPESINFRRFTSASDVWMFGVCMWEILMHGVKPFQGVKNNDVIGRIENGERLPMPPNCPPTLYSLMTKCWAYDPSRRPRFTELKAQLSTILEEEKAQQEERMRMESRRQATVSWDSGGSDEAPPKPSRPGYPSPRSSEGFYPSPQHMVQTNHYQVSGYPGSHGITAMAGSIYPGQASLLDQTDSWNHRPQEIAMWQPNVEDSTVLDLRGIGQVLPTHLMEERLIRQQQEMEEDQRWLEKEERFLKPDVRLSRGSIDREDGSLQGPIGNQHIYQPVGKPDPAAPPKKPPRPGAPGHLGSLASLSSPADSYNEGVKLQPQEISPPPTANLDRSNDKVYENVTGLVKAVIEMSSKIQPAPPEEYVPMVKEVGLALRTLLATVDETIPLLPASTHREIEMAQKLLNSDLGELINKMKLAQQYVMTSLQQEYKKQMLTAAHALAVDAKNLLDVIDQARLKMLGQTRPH

For the molecule `C=CCN(C(=O)C(c1cccs1)N(C(=O)/C=C\C(=O)O)c1c(Cl)cccc1CO)c1ccc(OC)cc1` (stereo not given), the composite z-score in experiment [1] was -1.78 and -1.48; in [2] it was -1.15 and -0.74; in experiment [3], -0.93 and -0.641; in experiment [4], -1.13 and -0.594; in [5], -2.61 and -1.19; in experiment [6] it was -2.55 and -1.44. The composite z-score with Lefty1 is -2.98 and -2.04; in experiment [8], -0.55 and 0.213; in [10] it was -0.57 and -0.644; in experiment [15], -1.33 and -0.327; in experiment [16] it was -0.336 and -0.0209; with Torsin-1A (Homo sapiens) [17], -2.86 and -0.746. The composite z-score in the experiment with Torsin-1A (Homo sapiens) [18] was -1.96 and -2.42; in experiment [19], -1.64 and -0.676. Further, the z-score in experiment [7] was 1.26 and 1.98; in experiment [9] it was -1.47 (inactive) and -1.26 (inactive); in experiment [11], -0.266 (inactive) and 0.28 (inactive); in experiment [12], 0.894 (inactive); in experiment [13] it was -0.895 (inactive) and -0.346 (inactive); in experiment [14], -0.569 (inactive) and 0.595 (inactive).

For the molecule `CC(C)CON=C1C[C@@H](O)[C@@H](O)[C@@H]2[C@@H]3C(=O)N(c4cccc(Oc5ccccc5)c4)C(=O)[C@@H]3CC[C@H]12`, the composite z-score in experiment [1] is 0.348; in experiment [2], 0.347; in experiment [3], -0.195; in experiment [4], 0.202; in [5], 0.39; in experiment [6], 0.397. Besides, the composite z-score in the experiment on Lefty1 was 0.349; in experiment [8] it was 0.196; in experiment [10], 0.738; in experiment [15], 0.804; in [16], -0.102; in the experiment with Torsin-1A (Homo sapiens) [17], -0.243. Further, the composite z-score in the experiment with Torsin-1A (Homo sapiens) [18] came to 0.22; in experiment [19] it was 0.697. The z-score was 0.0506 in [7]; 0.527 (inactive) in experiment [9]; -0.158 (inactive) in [11]; 0.198 (inactive) in experiment [12]; -0.292 (inactive) in [13]; 0.235 (inactive) in experiment [14].

In the case of `C[N+](C)(C)CCCCCCNC(=O)[C@H]1C[C@H]2C(=O)N[C@@H](CCCC[N+](C)(C)C)C(=O)N2[C@H]1c1cccc(OCCO)c1`, the composite z-score was 1.91 and 1.46 in experiment [1]; 0.516 and -0.266 in [2]; -0.063 and 0.0884 in [3]; 0.638 and -0.338 in [4]; 1.39 and 1.43 in experiment [5]; 1.82 and 1.66 in experiment [6]. The composite z-score in the experiment on Lefty1 is 1.59 and 0.768; in experiment [8] it was 0.348 and 0.29; in experiment [10] it was 0.138 and 0.215; in experiment [15] it was -0.621 and 0.0935; in [16] it was 0.298 and 0.135; with Torsin-1A (Homo sapiens) [17], 0.765 and 1.27. Moreover, the composite z-score with Torsin-1A (Homo sapiens) [18] is 1.11 and 0.354; in experiment [19], 1.98 and 1.79. The z-score in experiment [7] was 0.357 and -0.307; in experiment [9], -0.0709 (inactive) and 0.15 (inactive); in [11], -0.153 (inactive) and 0.0096 (inactive); in [12], -0.454 (inactive) and 0.221 (inactive); in experiment [13], -0.532 (inactive) and -1.09 (inactive); in experiment [14], 0.323 (inactive) and -0.622 (inactive).

In the case of `CC(CO)N1C(=O)[C@@H]2C3C(=O)OCCC=C[C@H]3OC23C=CCN(c2ccc4ccccc4c2)C(=O)[C@@H]13` (stereo not given in full), the composite z-score in experiment [1] was 0.62 and 1.59; in experiment [2], -0.203 and -0.362; in [3], -0.192 and 0.525; in experiment [4] it was -0.986 and -1.18; in experiment [5] it was -0.0475 and -0.0413; in [6], -1.53 and -0.879. For the same molecule, the composite z-score in the experiment with Lefty1 was -0.0302 and -0.337; in [8], -0.388 and 0.771; in experiment [10], -0.758 and -0.416; in experiment [15] it was -0.809 and -0.937; in experiment [16], -0.0933 and -0.584; with Torsin-1A (Homo sapiens) [17], -1.95 and -1.75. Besides, the composite z-score with Torsin-1A (Homo sapiens) [18] was -1.23 and -1.14; in [19], 0.0707 and -0.262. The z-score in [7] was 0.638 and 0.972; in [9], -0.618 (inactive) and -0.657 (inactive); in [11], 0.0425 (inactive) and 0.0276 (inactive); in [12] it was 0.87 (inactive) and 1.11 (inactive); in experiment [13], 0.199 (inactive) and 0.756 (inactive); in [14], -0.345 (inactive) and 0.0714 (inactive).
